Compounds with a hit are over-represented: about 4.6% of the library has one in this group of screens.
TRHR PAM: allosteric enhancers of human TRH receptor; P34981; TRHR cells, fluo-8 calcium fluorescence, EC20 TRH enhancement; enhancement, % at 2 µM; 360,000 tested, 0.66% active; AID 493056; in the data active = enhancement above about 30%; note: 0% is about no effect
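TRHR-expressing cells loaded with fluo-8 calcium dye were read kinetically (ex 480/em 530) during compound addition, then stimulated with an EC20 of TRH (10 nM final). Enhancement of the Gq-mediated intracellular calcium response was scored.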
D1 agonist: activates the human D1 dopamine receptor. HEK293 T-REx D1 cells, calcium flux, agonist mode. 360,000 tested, 1% active. activation, % at 2 µM. AID 504660. P21728; note: 0% is about no effect
Target sequence (P21728 whole entry, looked up): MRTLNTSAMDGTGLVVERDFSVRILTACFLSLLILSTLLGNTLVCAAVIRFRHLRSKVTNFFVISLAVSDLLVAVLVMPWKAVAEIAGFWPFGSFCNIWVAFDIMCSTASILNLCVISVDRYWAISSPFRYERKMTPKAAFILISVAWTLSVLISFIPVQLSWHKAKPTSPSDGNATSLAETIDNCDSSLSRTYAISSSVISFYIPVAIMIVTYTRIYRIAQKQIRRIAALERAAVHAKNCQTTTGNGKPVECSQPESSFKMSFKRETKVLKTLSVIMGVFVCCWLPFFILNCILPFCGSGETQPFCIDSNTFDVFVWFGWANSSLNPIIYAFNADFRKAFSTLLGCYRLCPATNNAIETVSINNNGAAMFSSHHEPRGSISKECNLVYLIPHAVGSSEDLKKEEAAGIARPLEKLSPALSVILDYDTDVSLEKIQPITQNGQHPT
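Inducible HEK293 T-REx D1 cells, force-coupled to calcium signalling, were plated at 4000 cells/well with tetracycline and held overnight at 30 C. After no-wash calcium dye loading, compound-evoked calcium rise over 180 s flagged agonists.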
D1 PAM: potentiators of human D1 dopamine receptor | AID 504651 | P21728 | 360,000 tested, 0.036% active | potentiation, % at 10 µM | HEK293 TREx D1 cells, calcium flux, dopamine EC20 potentiation; in the data active = potentiation above about 30%; note: 0% is about no effect
TRHR agonist: activates the human TRH receptor. P34981. TRHR cells, calcium flux fluo-8, FDSS agonist mode. activation, % at 2 µM. 360,000 tested, 0.18% active. AID 493084; note: 0% is about no effect
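Steps: seed TRHR cells overnight; add fluo-8 no-wash Ca dye, RT 30 min–1.5 h; record 10 s baseline; pin-transfer compounds; monitor fluorescence 1 cycle/s for the agonist window. Calcium increases flag candidate agonists.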
D1 antagonist: human D1 dopamine receptor antagonism; P21728; HEK293 TREx D1 cells, calcium flux, dopamine EC80; hits give low values; activity change, negative = inhibition, % at 10 µM; 360,000 tested, 3.2% active; AID 504652; in the data active = activity change below about -30%; note: % is set by controls: 0 for no effect and ±100 for the full control effect
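Tetracycline-induced HEK293 T-REx cells with force-coupled D1 receptor were loaded with a no-wash calcium dye. Compound was added after a 10 s baseline and read kinetically for 180 s; EC80 dopamine was then added and calcium flux followed another 180 s.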
* hit, by the source's call; . = not tested or not shown; ! = a repeat was not active. Cut-off read from the data, not from the text of the source, unless noted: active = activation above about 30%; inactive = the rest.

SMILES	TRHR PAM	D1 agonist	D1 PAM	TRHR agonist	D1 antagonist
Cc1ccc(-c2onc(C)c2C)cc1S(=O)(=O)NCc1cccs1	0.6	-0.2	-2.8	-0.3	23.4
CCOC(=O)c1cc(-c2ccc(C)cc2)nn1Cc1ccccc1	22.0	15.9	0.4	2.0	18.8
O=C(COC(=O)C1(c2ccccc2F)CCCC1)Nc1ncc(C(F)(F)F)cc1Cl	5.5	12.4	-4.5	1.7	-35.5*
O=c1c2nccnc2[nH]c(=S)n1Cc1ccccc1	4.5	5.9	0.5	0.3	7.4
CSC1=NCCN1C(=O)Cc1ccc(Cl)cc1	-5.2	1.6	.	0.1	23.5
C=C[C@@H]1c2cc(C)ccc2N(S(=O)(=O)c2ccc(C)cc2)[C@H](c2ccccc2C(F)(F)F)C1(C#N)C#N	-6.2	1.3	-2.9	0.7	-35.2*
COc1ccccc1-c1nc(S(=O)(=O)c2ccccc2)c(N2CCC(C)CC2)o1	-12.6	4.6	-2.2	0.6	7.8
O=C(NCc1cccnc1)C1CC(c2ccc(F)cc2)=NO1 (stereo unspecified)	-1.8	3.4	-6.0	0.3	-30.5*
Cc1ccc(NC(=O)CSCC(=O)Nc2ccc(N3CCOCC3)cc2N2CCOCC2)cc1	3.3	4.2	2.0	-0.6	1.6
CCCCOc1ccc(S(=O)(=O)NC(=O)NCc2ccc(OCCC)cc2)cc1	-0.7	0.7	-14.9	-0.4	-38.4*
Cc1cccc(NC(=O)Nc2nnc(N(C)C3CCCCC3)s2)c1C	6.2	-1.9	-4.3	-0.5	-16.0
O=C(Nc1ccc(Cl)cc1)c1ccc(OCC2CCCO2)cc1 (stereo unspecified)	16.2	3.6	-3.9	0.5	-65.8*
COc1ccc(S(=O)(=O)N2CCN(CC(=O)Nc3cccc(OC)c3)CC2)cc1	-4.2	-0.1	2.1	-0.4	-4.9
Cc1cccc(NC(=O)CSc2nncn2C)c1	15.1	-0.3	0.1	0.0	-24.0
COc1ccc(OC)c(C2=C[N+](=O)C(C)(C)C(C)(C)N2[O-])c1	7.8	4.5	54.0*	0.0	-11.7
COc1ccc2nc(S(=O)Cc3ncc(C)c(OC)c3C)[nH]c2c1 (stereo unspecified)	32.2*	1.7	-1.9	-0.8	-13.5
CCn1cc(S(=O)(=O)c2cc(C)cc(C)c2)c(=O)c2cc(F)c(N3CCN(c4ccccc4)CC3)cc21	8.2	-0.6	-1.9	-0.2	-3.1
Cc1ccccc1-c1nc(CN2CCC(C(=O)NCc3cccnc3)CC2)c(C)o1	3.6	-4.0	-3.5	-0.8	-3.8
Oc1ccccc1-c1nc2cnccn2c1Nc1ccc(Cl)cc1	-2.5	3.3	0.3	0.2	3.5
CCOC(=O)CSc1nc2ccc(NC(=O)c3ccccc3)cc2s1	-2.0	4.1	0.1	1.0	3.5
CNS(=O)(=O)c1cnccc1N1CCN(c2cccc(Cl)c2)CC1	2.0	11.4	-9.3	1.5	-30.5*
Cc1ccc(S(=O)(=O)N(C)c2cc(S(=O)(=O)N3CCOCC3)c(C)cc2C)cc1	-6.3	3.7	6.8	-0.5	-2.9
COc1ccc(CNC(=O)c2ccc3c(c2)N(Cc2cc(C)ccc2C)C(=O)CS3)cc1	4.0	-1.0	0.9	0.2	-7.8
CC(C)n1cnc2c(N(C)c3ccccc3)nc(N(CCN(C)C)Cc3ccccc3)nc21	-5.9	28.1	0.5	4.0	-104.0*
O=C(N/N=C/c1cccc(F)c1)c1c(O)c2c([nH]c1=O)CCCC2	2.1	1.5	-4.8	0.6	-50.4*
SMILES	TRHR PAM	D1 agonist	D1 PAM	TRHR agonist	D1 antagonist
Cc1ccc(Cl)cc1N1CCN(C(=O)c2ccc3c(c2)N(Cc2ccc(F)cc2)CCS3)CC1	6.6	1.0	-1.9	-2.1	-3.9
COC(=O)c1ccc(OC(=O)CN2C(=O)c3ccccc3C2=O)cc1	-2.3	6.3	-3.0	0.5	-34.2*
COc1cc2c(cc1OC)C1=C(C#N)CC/C(=N\S(=O)(=O)c3cccc(Cl)c3)N1CC2	-0.9	3.0	-10.0	0.9	-74.0*
CCN(C(=O)CSc1ncc(S(=O)(=O)c2ccc(C)c(Cl)c2)c(=O)[nH]1)c1cccc(C)c1	15.6	-0.2	1.0	0.7	3.7
O=C(CCN1C(=O)CSc2ccccc21)Nc1ccc(C(F)(F)F)cc1	0.5	5.8	3.7	-0.3	-31.3*
Clc1cccc(-c2nc3ccccn3c2Nc2ccc3c(c2)OCCO3)c1	-7.2	3.2	-3.3	0.1	1.1
COc1cc(OC)c(OC)cc1CCC(C)NCCC(c1ccccc1)c1ccccc1 (stereo unspecified)	-2.2	77.9*	-6.8	7.0	-15.4
Cc1nn(-c2cccc(C(F)(F)F)c2)c(=O)c2ccccc12	-1.9	0.3	-6.3	-0.2	6.1
C/C(=N\Nc1ccc(C(=O)O)cc1)c1ccc(Cl)s1	-0.1	50.1*	-0.1	0.8	3.6
CC(=O)N1CCN(C(=O)c2cc(C)nc3ccccc23)CC1	-4.3	1.8	-0.1	-0.2	10.6
Cc1nnc(N2CCCC(C(=O)NCc3ccccc3F)C2)c2nn(-c3ccc(Cl)cc3)c(C)c12 (stereo unspecified)	-1.2	1.4	-1.2	-0.9	15.0
Cc1cccc(NC(=O)CCNS(=O)(=O)c2ccc(Cl)cc2)c1	20.1	1.0	-3.4	-0.4	0.4
Cc1c(Cl)cccc1NC(=O)CCS(=O)(=O)c1ccc2c(c1)CC(C)N2C(=O)C1CC1 (stereo unspecified)	-2.8	7.2	-1.8	-0.5	-16.7
CC1CCN(C(=O)COc2cccc3c2CCN(C)C3=O)CC1	-1.7	-0.4	-5.7	0.2	-32.2*
CSCCC(NS(=O)(=O)c1ccc2c(c1)oc(=O)n2C)C(=O)N1CCN(c2cc(C)ccc2C)CC1 (stereo unspecified)	-2.9	0.4	1.1	0.1	2.5
Cc1cccc(OCC(=O)Nc2ccc3nc(C)sc3c2)c1	10.3	8.6	-9.5	-0.4	-32.6*
COc1ccc(/C=N/Nc2ccc([N+](=O)[O-])cc2)cc1O	-1.7	31.0*	-11.0	17.5	-14.7
CC(=O)Nc1ccc(NS(=O)(=O)c2ccc3c(c2)CC(C)N3C(=O)C2CCC2)cc1 (stereo unspecified)	45.9*	0.2	-1.4	0.1	5.9
O=C(Cc1ccccc1)N1CCN=C1SCc1cccc([N+](=O)[O-])c1	31.3*	-0.1	-4.3	-0.3	-23.0
Cc1c(NC(=O)Nc2cccs2)cccc1[N+](=O)[O-]	2.9	18.1	-12.2	0.8	-36.0*
CCOC(=O)c1c(C)[nH]c(C)c1S(=O)(=O)N1CCCC(C(=O)NCc2ccc(Cl)cc2)C1 (stereo unspecified)	16.4	3.8	2.5	-0.5	-30.9*
Cc1nn2c(=O)cc(CN(C)c3ccccc3)nc2s1	0.9	4.9	-5.0	-0.8	15.3
CC(=O)N1CCC(O)(c2cccc(C(F)(F)F)c2)CC1	8.5	1.4	5.7	0.9	-3.1
